In the library only some 21% were active in any assay of this set; here they are far more common.
DT40 TDP1 CPT – growth inhibition of DT40 Tdp1-/-;hTDP1 cells with camptothecin (screen for TDP1 inhibitors) | chicken DT40 Tdp1-/-;hTDP1 cells + 20 nM CPT, ATP luminescence, 48 h | AID 686979 | actives 12% (n = 420,000) | Potency, µM (series often up to 46.2 µM), for inactives: at the top dose activity change, negative = growth inhibition, usual class: inhibitors; also: potency is read from the fitted curve at half-maximal effect; % is scaled to controls: 0 for no effect and ±100 for the full control effect; nearly all actives have a fitted effect of over 55% in size
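Chicken DT40 Tdp1-/- cells stably complemented with human TDP1 were seeded at 400 cells/well in medium containing 20 nM camptothecin, exposed to pin-transferred compounds, and grown at 37 °C for at least 48 hr. Viability was read as ATP luminescence.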
DRD3 antagonist – D3 dopamine receptor (human) antagonism; actives 2.5% (n = 360,000); D3R cells, DiscoveRx beta-arrestin luminescence, antagonist mode; active compounds read low; max response, negative = inhibition, %; P35462; in the data active = max response below about -50%; inconclusive = no clear call, values can overlap the other calls; also: % is scaled to controls: 0 for no effect and ±100 for the full control effect
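Cells expressing the human receptor were seeded at 1500 cells/well, incubated overnight at 37 degrees C in 5% CO2, then exposed to library compounds with dopamine controls for 90 minutes at 37 degrees C before luminescent detection.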
DRD3 agonist – D3 dopamine receptor (human) agonism; actives 0.58% (n = 410,000); max activation, %; P35462; D3R DiscoveRx beta-arrestin cells, luminescence, 90 min; in the data active = max activation above about 30%; also: 0% is about no effect
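Agonist-mode cell screen: cells plated at 1500/well and incubated overnight at 37 °C, then exposed to library compounds for 90 min at 37 °C. Detection reagent was added for 30–60 min at room temperature, and luminescence was read.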
IL1B secr inh – inflammasome signaling inhibition, IL-1 beta readout. activity change, % at 57.5 µM. actives 4.7% (n = 360,000). THP-1 LPS/ATP IL-1B secretion, AlphaLISA, 16 h; active compounds read low; in the data active = activity change below about -50%; inconclusive = mostly about -30% to -49%; also: % is scaled to controls: 0 for no effect and ±100 for the full control effect
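THP-1 cells pretreated 1 hr with compounds (up to 57.5 uM final), then stimulated with LPS (250 ng/mL final) plus ATP (1.25 mM final); secreted IL-1B measured by AlphaLISA after 16 hr, decreased signal indicating inhibition.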
TDP1 cell noCPT – qHTS for Inhibitors of human tyrosyl-DNA phosphodiesterase 1 (TDP1): qHTS in cells in absence of CPT; Potency, µM (doses to about 46.2 µM), for the others: top-dose activity change, negative = growth inhibition, hits mostly inhibitors; AID 686978, 2013; actives 15% (n = 420,000); DT40 Tdp1-/- hTDP1 cells, no CPT, ATP luminescence, 48 h; also: potency is read from the fitted curve at half-maximal effect; % is scaled to controls: 0 for no effect and ±100 for the full control effect; nearly all actives have a fitted effect of over 55% in size
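A cellular qHTS used chicken DT40 cells lacking endogenous Tdp1 but carrying stably transfected human TDP1. Compounds were applied without camptothecin, and cell growth kinetics were judged by ATP-dependent luminescence after ≥48 hr.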
ClpP mod – qHTS Assay for Activators of ClpP | ATP-dependent Clp protease proteolytic subunit (Bacillus subtilis (strain 168)), P80244 | actives 1.9% (n = 340,000) | AID 651965, 2013 | Potency, µM (highest dose often 57.5 µM), inactives show top-dose activity change, negative = active | purified B. subtilis ClpP, FRET peptide cleavage, 20 min; active = well fitted falling curve with a large enough effect; inconclusive = small, poorly fitted or top-dose-only effect; inactive = no such curve, though single readings can be large or run the other way; also: potency is read from the fitted curve at half-maximal effect; the source files actives as falling curves though it sought activators and does not explain the sign; nearly all actives have a fitted effect of over 65% in size
Target sequence (P80244 whole entry, looked up): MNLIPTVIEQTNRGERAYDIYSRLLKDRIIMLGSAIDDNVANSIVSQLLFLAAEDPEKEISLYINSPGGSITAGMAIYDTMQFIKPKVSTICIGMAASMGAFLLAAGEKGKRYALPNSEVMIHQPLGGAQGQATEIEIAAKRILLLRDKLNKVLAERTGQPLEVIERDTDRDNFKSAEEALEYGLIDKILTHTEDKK
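ClpP 10 microg/mL final, pH 8 Tris/KCl buffer with BSA, glycerol, Tween-20; compound pinned in; FRET-FV substrate; RT 20 min; Ex320/Em430; ΔFRET vs ADEP 5.8 microM, DMSO, no enzyme.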
* = called active by the depositor; ? = inconclusive; / = no result given. Unless noted, calls follow the shape of the dose curve; as a rule, active = well fitted inhibition curve with a large enough effect; inconclusive = small, poorly fitted or top-dose-only effect; inactive = flat fitted curve, though single readings scatter.

SMILES	DT40 TDP1 CPT	DRD3 antagonist	DRD3 agonist	IL1B secr inh	TDP1 cell noCPT	ClpP mod
COc1ccccc1C#CC1=CC(=O)CC(C)(C)C1	16µM*	-17	-6	?	9.2µM*	-3%
COC(=O)Cn1c(=O)c2c(nc(Br)n2Cc2ccccc2Cl)n(C)c1=O	?	2	4	6	?	0%
Cc1cc(C)cc(NC(=S)N(CCN(C)C)C(C)c2cccnc2)c1 (stereo not drawn)	6%	-1	-5	67	1%	/
Cc1cccc(NC(=O)CNC(=O)c2ccc3nc[nH]c3c2)c1C	11%	21	1	2	-3%	-3%
Cc1ccc(-c2nc3scc(CCNS(=O)(=O)c4ccc(C)c(C)c4)n3n2)cc1	?	/	10	/	21µM*	1%
O=C(Nc1cccc(F)c1)c1cnc2sc(N3CCCC3)nn2c1=O	2.3µM*	/	3	/	3.3µM*	-5%
CSc1ncc(CN2CCc3c([nH]c4ccccc34)C2c2cccc(O)c2)cn1 (stereo not drawn)	?	-7	3	7	26µM*	-9%
O=C(Nc1ccc(S(=O)(=O)Nc2ncccn2)cc1)c1cccc(S(=O)(=O)N2CCCC2)c1	-19%	-17	-11	-1	-3%	/
COc1ccccc1NS(=O)(=O)c1cccc(N=C2N=C(N)c3ccccc32)c1	-23%	-3	3	-66*	23µM*	0%
CCCc1ccc2oc(C(=O)N(C)Cc3cnccn3)c(C)c2c1	?	6	-3	12	?	-1%
N#CC1=C(N)C(C#N)(C#N)C(c2cccnc2)C2CN(C(=O)OCc3ccccc3)CC=C12 (stereo not drawn)	16µM*	-74*	-6	-21	?	9%
COc1cccc(CNS(=O)(=O)c2ccc3[nH]c4c(c3c2)CCCCC4)c1	/	/	-11	/	/	-10%
Cc1ccc(NC(=O)C2CCCN2C(=O)c2cccs2)cc1C (stereo not drawn)	-6%	-1	-7	-16	-6%	0%
CCN1C(=O)C2C(c3ccc(O)c(OC)c3)NC(C)(C(=O)OC)C2C1=O (stereo not drawn)	2%	5	0	33	-15%	-5%
CC(=O)Nc1ccccc1-c1nc2ccccc2n(CC(=O)Nc2cccc(C)c2C)c1=O	-23%	/	3	/	-8%	0%
CCCCN1C(=O)CC(SC2CC(=O)N(CCCC)C2=O)C1=O (stereo not drawn)	16µM*	-4	0	-10	5.8µM*	/
COc1ccc2c(c1)C(SCC(=O)NCCc1ccc(Cl)cc1)CC(C)(C)O2 (stereo not drawn)	16µM*	7	-5	-13	?	-6%
Cc1ccc(C)c(NC(=O)CSc2nnc(-c3ccncc3)n2N)c1	-11%	-70*	-3	22	-5%	0%
Cc1cc(C)c(C#N)c(SCC(=O)C2CC2)n1	-5%	18	8	83	?	25%
CCN(CC)CCCNC(=O)c1oc2ccc(S(=O)(=O)N3CC(C)CC(C)C3)cc2c1C (stereo not drawn)	?	12	-7	-52*	18µM*	/
COc1ccc(C(=O)N/C(=C\c2cn(C)c3ccccc23)C(=O)N2CCN(C)CC2)cc1	3%	-16	-12	-16	26%	-2%
COCCn1c(C)cc(C(=O)CSc2nnnn2C2CCCC2)c1C	-20%	8	-4	2	2%	1%

Screening data from PubChem BioAssay.
